Drawing on ChEMBL document CHEMBL4513216, “Probing the Open Global Health Chemical Diversity Library for Multistage-Active Starting Points for Next-Generation Antimalarials” (ACS Infect Dis, 2020), this text covers INHIBITION for 64 compounds.

Structures are written as SMILES. Among all 68,000 compounds or so, about 2,700 (4%) showed an effect of 50% or more. Many of the other results were omitted from the sample, so strong results are more common in it than they were.

The experiment relates to Plasmodium berghei. The experiment in a line: Screen against P. berghei liver stage (PbLuc), transformed with Luciferase, at 2uM. Conditions: tested at 2 uM. Format: functional, HepG2.
In the case of `Cc1cc(-c2cc(S(=O)(=O)N3C[C@H](C4CC4)[C@@H](N)C3)c(C)s2)on1`, the INHIBITION is 14.95%.
`COCc1nn(C(C)C)c2c1CCN(Cc1ccsc1)C2`: the INHIBITION was found to be 23.43%.
In the case of `CN(Cc1ccco1)C[C@H]1OC[C@@H]2CCN(Cc3ccsc3)C[C@@H]21` it was 22.89%.
For `O=C(c1ccccc1O)N1CCN(C(=O)C2CCC2)CC1`, the INHIBITION worked out at 51.31%.
With `COCC(=O)Nc1nn(Cc2ccc(F)cc2)cc1Cl`, the INHIBITION is recorded as -20.28%.
In the case of `Cc1ccc2c(ccn2CCC(=O)O)c1` it was -7.01%; in that of `COc1ccc(C[C@H]2CN(C(=O)c3cc(C)no3)CC[C@H]2OC)cc1`, 51.26%; in that of `Cc1cc(C)c(CNC(=O)c2ccc3c(c2)CCC3)c(=O)[nH]1`, 58.52%.
For `CC(C)Nc1nc2c(c(NC3CC3)n1)CCN(Cc1nccn1C)CC2` the value was 34.71%; for `NC(=O)C1(CCCc2ccncc2)CCCN1` (centres undefined), 46.98%; for `Cc1nc2ccnn2c(C)c1CCC(=O)N1CCN(C2CC2)CC1`, 26.4%.
For `CN(C)C1CCN(C(=O)NCc2ccc(Cn3cncn3)cc2)CC1` the value was -8.87%; for `CSCCCN1CCCC1c1noc(C(C)C)n1` (centres undefined), 5.05%.
Regarding `CC(C(=O)N1CCn2cncc2C1)N1C[C@@H](C)O[C@@H](C)C1` (some centres undefined), the INHIBITION is on record as -28.11%.
In the case of `CCOC(=O)C1CCN(Cc2csc(-c3ccc(C)o3)n2)CC1` it was -0.76%; in that of `CCC1CC(=O)NCc2nc3sc(C)cn3c21` (centres undefined), -18.57%.
In the case of `c1cncc(COCC2CN(Cc3cccnc3)Cc3ccnn3C2)c1` (centres undefined) it was 56.78%; in that of `COc1ccc(-c2cc(CN)nc3ccnn23)cc1`, -11.81%; in that of `Cn1ncnc1-c1ccnc(N2CCC(C(O)c3cccs3)CC2)n1` (centres undefined), 39.98%.
For `CN(CC(=O)N1CCC(COc2ccccc2)CC1)c1cnccn1` the value was 52.47%; for `CC(C)c1nn(C)c(N(C)C)c1CNCc1ccnc(N(C)C)c1`, 1.36%; for `Cc1ccc(CNC(=O)CN2CCN(CC(O)C3CC3)CC2)cc1` (centres undefined), -10.6%.
On to `CC(C)N1CCOC[C@H]1c1nc(-c2ccncc2)c[nH]1`, for which the INHIBITION is 54.56%.
For `Cc1cc(CN2C[C@@H]3COC[C@]3(COCC(=O)N(C)C)C2)no1`, the INHIBITION came to 64.37%.
For `Cn1cc(CN2CCCC3(CCN(c4cccnc4)C3=O)C2)cn1` (centres undefined) the value was -7.09%; for `O=c1[nH]c(NCCO)nc2c1C1(CCCC1)Cc1ccccc1-2`, -29.21%; for `Cc1noc(C)c1CN(C)Cn1c(=O)oc2ccccc21`, -5.31%.
`CCCN1CCN(C(=O)Cc2cccnc2)[C@H]2CS(=O)(=O)C[C@H]21`: the INHIBITION is recorded as 23.19%.
For `Cc1ncsc1CN1CCn2c(COCC3CC3)cnc2C1C` (centres undefined) the value was -21.27%; for `CCCn1ccnc1CN1CCc2[nH]cnc2C1Cc1ccccc1` (centres undefined), -76.22%.
In the case of `Cc1noc(C)c1CN1CC[C@H]2OCC[C@@H](C(=O)NCC3CC3)[C@@H]2C1`, the INHIBITION worked out at 6.04%.
In the case of `Cc1nn(CCC(=O)NC2CCCOC2)c(C)c1C` (centres undefined) it was -3.15%.
In the case of `O=C(NCc1ccccc1Cn1cncn1)N1CCCC1` it was -9.49%; in that of `CNC(=O)c1cccc(CNC(C)c2cc(Cl)ccc2OC)c1` (centres undefined), 19.81%.
In the case of `CNc1nc2c(s1)C(c1ccccc1F)CC(=O)N2` (centres undefined) it was -37.62%.
As to `CCc1nc(CN2CCCN(C(=O)C3CCC3)CC2)cs1`, the INHIBITION is recorded as 23.86%.
In the case of `Cc1ccc(-c2nc(CN3CCc4nn(C)c(=O)cc4C3)co2)cc1` it was 62.46%.
As to `COc1cc(N2CCC3(CC2)OCC(=O)NC3C)ncn1` (centres undefined), the INHIBITION was found to be -7.03%.
For `COCCN1CCCC(O)(CN2CCCN(c3ncccn3)CC2)C1=O` (centres undefined) the value was 31.35%; for `Cc1cccc(N2CCN(CCNC(=O)C(C)n3cncn3)CC2)c1` (centres undefined), 12.88%.
In the case of `CC(C)[C@@H]1CN(C(=O)CN(C)Cc2ccc(F)cc2)C[C@H]1C(=O)O` it was 72.49%; in that of `CC(C)NC(=O)c1ccc2c(c1)C(c1nc[nH]n1)CN2S(C)(=O)=O` (centres undefined), -18.52%; in that of `N#Cc1ccccc1CN1C[C@H]2CC[C@@H](C1)N(CC1CCC1)C2=O`, -39.43%.
For `Cn1cc(CN2CCc3nc(-c4ccccn4)nc(O)c3C2)cn1`, the INHIBITION is -21.74%.
For `O=C(NCCCN1CCN(c2ncccn2)CC1)Nc1ccccn1` the value was 7.62%.
As to `COc1ccc2[nH]c3c(c2c1)CN(c1cc(NCCO)nc(N)n1)CC3`, the INHIBITION was determined as 13.24%.
Regarding `COCC(NC(=O)c1cc(NC(C)=O)ccc1Cl)c1ccnn1C` (centres undefined), the INHIBITION is 21.97%.
Consider `COCC1(C(=O)N2CCC(c3nccn3CC3CC3)CC2)CCC1`, for which the INHIBITION is reported as 52.57%.
For `Cc1ccnc(NC(=O)c2ccc(Cl)o2)c1` the value was 5.48%.
For `Cc1ccc(C(=O)N(Cc2ccc(F)cc2)C2CC2)c(=O)[nH]1` the value was 27.33%.
In the case of `CC(C)C1CN(C(=O)c2ccsc2)CCS1` (centres undefined) it was -9.94%.
With `O=c1c2sccc2nc2n1CCN(Cc1ccccc1C(F)(F)F)CC2`, the INHIBITION is listed as 26.56%.
For `CCc1nc(CN2CCN(C(=O)c3cc(C)nn3C)CC2)cs1` the value was 53.98%; for `CCn1cnnc1CNC(=O)N1CCN(c2nccs2)CC1`, 17.31%.
In the case of `O=C(Cc1cccnc1)NCCSc1ccccc1F` it was -10.89%; in that of `CCN(Cc1nonc1C)C(=O)c1cc(C(F)(F)F)nn1C`, -12.5%.
`Cn1cccc1CN1CCC2(CC1)CN(c1ncccn1)CCO2`: the INHIBITION was -8.63%.
In the case of `Cn1ccnc1CNCCNc1ncc(Cl)cc1Cl` it was 57.43%.
`CCc1nc(N2CCN(c3ncccn3)CC2)c2cnn(C)c2n1`: the INHIBITION is on record as 51.48%.
For `Cc1nn(C)c(C)c1NC(=O)CN1CCCC1c1c(C)nn(C)c1C` (centres undefined) the value was 23.42%; for `CCN(Cc1cc(=O)n2cc(Br)ccc2n1)C1CC1`, -15.9%; for `O=C1CCCc2[nH]c(=O)c(C(=O)N(CC3CCCCC3)C3CC3)cc21`, 67.44%.
Consider `N#Cc1cccc(CN2CC3(CCCCN3c3cccnc3)CC2=O)c1` (centres undefined), for which the INHIBITION was 12.57%.
Consider `CCn1cc(CN2CCN(CC(O)c3ccc(C)cc3C)CC2)cn1` (centres undefined), for which the INHIBITION is given as 35.73%.
